In PubChem BioAssay (NCATS):
Inconclusive results are not listed. Unmarked numbers belong to inactive results. Active and inactive are the calls of the source. Calls follow the shape of the dose curve; as a rule, active = well fitted inhibition curve with a large enough effect; inconclusive = small, poorly fitted or top-dose-only effect; inactive = flat fitted curve, though single readings scatter.
% is scaled to controls: 0 for no effect and ±100 for the full control effect; potency is read from the fitted curve at half-maximal effect.

These compounds were tested on HEK293 (assay: Cytotoxic Profiling of Annotated Libraries Using Quantitative High-Throughput Screening (AID 1296008; also: nearly all actives have a fitted effect of over 60% in size)). Details: Five cell lines viability, CellTiter-Glo ATP luminescence, 48-72 h; max response: stronger effect = lower value.
Method in brief: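 Cells exposed to compounds for 48 or 72 hr at 37 degrees Celsius. Viability read as ATP-coupled luminescence with CellTiter-Glo after 10 min at room temperature.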
With O=S(=O)(NCC1CC1)c1ccc(Nc2nccc(N3CCCc4cc(O)ccc43)n2)cc1 the Potency was 1640 nM (active). Nc1nccn2c(C3CCC(C(=O)O)CC3)nc(-c3cc4cccc(Cl)c4[nH]3)c12 (centres undefined) was tested, and the Potency was 5170 nM (active). In the case of C=C(C)C1CCC2(C(=O)O[C@@H]3O[C@H](CO[C@@H]4O[C@H](CO)[C@@H](O)[C@H](O)[C@H]4O)[C@@H](O)[C@H](O[C@@H]4O[C@@H](C)[C@H](O)[C@@H](O)[C@H]4O)[C@H]3O)CCC3(C(=O)O)C(CCC4C5(C)CCC(O)C(C)(C)C5CCC43C)C12 (some centres undefined), the outcome is reported as “inactive”. C=C[C@]1(C)C[C@H](O)[C@@H]2[C@H](OC(=O)[C@@H]2C)C1/C(C)=C/O[C@@H]1O[C@H](CO)[C@@H](O)[C@H](O)[C@H]1O (some centres undefined) gave a max response of -0.606%. In the case of CC1C=CC2CCCCC2C1CCC1CC(O)CC(=O)O1 (centres undefined), the outcome is reported as “inactive”. CC/C=C\CCO[C@@H]1O[C@H](CO)[C@@H](O)[C@H](O)[C@H]1O gave a max response of 0.0515%. Compound Cc1ccc(Cc2c(C)nc3nc(SCC(=O)NCCN4CCNCC4)nn3c2C)cc1 has a max response of 2.24%. Work on CC1(C)CC[C@]2(C(=O)O[C@@H]3O[C@H](CO[C@@H]4O[C@H](CO)[C@@H](O)[C@H](O)[C@H]4O[C@@H]4O[C@H](CO)[C@@H](O)[C@H](O)[C@H]4O)[C@@H](O)[C@H](O[C@@H]4O[C@H](CO)[C@@H](O)[C@H](O)[C@H]4O)[C@H]3O)CC[C@]3(C)C(=CCC4[C@@]5(C)CC[C@@H](O)[C@@](C)(C(=O)O[C@@H]6O[C@H](CO)[C@@H](O)[C@H](O)[C@H]6O)C5CC[C@]43C)[C@@H]2C1 (some centres undefined) yielded a max response of -9.43%. Compound COc1cc(C(=O)O)ccc1OC1OC(CO)C(O)C(O)C1O (centres undefined) has a max response of -3.87%. CC1CCC2(OC1)OC1CC3C4CC=C5CC(O)CC(O[C@@H]6OC[C@@H](O)[C@H](O)[C@H]6O)C5(C)C4CCC3(C)C1(O)C2C (some centres undefined) showed a max response of 3.32%. For CCC(COC)n1nnc2c(Nc3ccc(OC)cc3C)nc(C)cc21 (centres undefined), the max response was -7.21%. With CC(/C=C/C1=CC2=CC(=O)C(C)(O)C(O)C2=CO1)=C\C(C)CCO (centres undefined) the max response was -3.02%. CCCn1c(=O)c2[nH]c(-c3ccc(OCC(=O)O)cc3)nc2n(CCC)c1=O showed a max response of -2.68%. Compound CC(C)(C)CCN1C[C@@H]2C(CNC(=O)c3cc(Cl)cc(Cl)c3)[C@@H]2C1 (some centres undefined) has a max response of -15.4%. CC[C@@H](O)C[C@@H]1C(C)=C[C@@H]2CCCC[C@@H]2[C@@]1(C)C(=O)O gave a max response of -6.46%. With CCn1cc(NC(=S)Nc2cc(Cl)ccc2OC)c(C(N)=O)n1 the max response was -2.95%. CC(=O)O[C@H]1[C@@H](O)[C@H](O[C@H]2[C@@H]3C=CO[C@@H](O[C@H]4O[C@@H](CO)[C@H](O)[C@@H](O)[C@@H]4O)[C@@H]3[C@@]3(CO)O[C@@H]23)O[C@@H](C)[C@@H]1OC(=O)/C=C/c1ccccc1 gave a max response of 4.7%. CC(C)c1cccc2c(-c3ccccc3)cc(-c3ccc(-c4ccc(C(=O)O)cc4)[nH]3)nc12 gave a max response of -107%. For C[C@@H]1CN(Cc2ccccc2)C[C@H]1c1nc2c(cnn2C2CCOCC2)c(=O)[nH]1, the max response was 2.89%. With CC(Oc1ccc2[nH]nc(/C=C/c3cnn(CCO)c3)c2c1)c1c(Cl)cncc1Cl (centres undefined) the Potency was 2910 nM (active). With CC(=O)O[C@@H]1C[C@H](O)[C@@]23CO[C@H](O)[C@]1(C)C2C[C@@H](O)[C@]1(C)C3C(=O)[C@H](OC(C)=O)[C@@]2(C)[C@H](c3ccoc3)C[C@H]3O[C@]321 (some centres undefined) the Potency was 343 nM (active). With COc1ccc(-c2ccc(-c3cn(C(=O)N4CCCCC4c4ccccc4)nn3)cc2)cc1 (centres undefined) the max response was 1.03%. With C=C(C(=O)O)[C@@H]1CC[C@@]2(C)CC[C@H](O)[C@@]2(C(C)=O)C1 the max response was -2.38%. With CCC(CC)C(=O)Nc1sc2c(c1C#N)CCC(C(C)(C)CC)C2 (centres undefined) the Potency was 23100 nM (active). Work on CC1(C)CC2C(C1)C(C)(O)C13CC1(COC3=O)C2O (centres undefined) yielded a max response of -10.5%. CC1=CC(=O)CC(C)(C)[C@@]1(O)CC[C@@H](C)O[C@@H]1O[C@H](CO)[C@@H](O)[C@H](O)[C@H]1O showed a max response of -2.25%. CC(=O)O[C@@H]1[C@@H](OC(=O)/C=C/c2ccccc2)[C@@H](OC(C)=O)[C@H](O[C@H]2[C@@H]3C=CO[C@@H](O[C@@H]4O[C@H](CO)[C@@H](O)[C@H](O)[C@H]4O)[C@@H]3[C@@]3(CO)O[C@@H]23)O[C@H]1C gave a max response of -5.93%. C=C1C[C@]23C[C@H]1CC[C@H]2[C@@]12CC[C@H](O)[C@@](C)(C(=O)O1)[C@H]2[C@@H]3C(=O)O showed a max response of -4.65%. For Cc1cc(OCc2nc(-c3ccccc3Cl)cs2)ccc1OCC(=O)O, the max response was -1.87%.
